Rows were chosen to be rich in hits. Some 19% of all compounds tested hit in one or more screens of this group.
HT1080-NT tox – kills 2HG-producing HT-1080-NT fibrosarcoma cells; HT-1080-NT fibrosarcoma viability, CellTiter-Glo ATP luminescence, 48 h; Potency, µM (titrated, usually from 46.1 µM), inactives show at the top dose activity, negative = less viability, hits mostly cytotoxic; 1.6% of 360,000 active; AID 686970;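 note: NT is the 2HG producing partner of a matched IDH1 knockdown line; 0% = DMSO-treated cells and -100% = media-only wells without cells; nearly all actives have a fitted effect of over 55% in size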
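A 48-hour cytotoxicity screen used HT-1080-NT cells plated 2 hours before compound delivery. ATP-based CellTiter-Glo luminescence measured viability, normalized to DMSO and no-cell controls.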
HT1080 IDH1KD tx – kills HT-1080 cells with IDH1 knockdown. HT-1080 IDH1 knockdown viability, ATP luminescence, 48 h. Potency, µM (top dose mostly 46.1 µM), inactives show at the highest dose activity, negative = toxicity, actives largely listed as cytotoxic. 2% of 360,000 active. AID 686971;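 note: 0% = DMSO wells and -100% = cell-free medium wells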
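Knockdown cells (IDH1KD HT-1080) received compounds 2 h after plating at 750 cells/well and were kept 48 h at 37 °C in 5% FBS RPMI. A CellTiter-Glo luminescence read gave % activity for curve fitting.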
KB-3-1 tox – KB-3-1 parental cell cytotoxicity; KB-3-1 viability, CellTiter-Glo ATP luminescence, 72 h; Potency, µM (series often up to 46.1 µM), most hits filed as cytotoxic; 1.4% of 400,000 active; AID 1347075; note: nearly all actives have a fitted effect of over 60% in size
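KB-3-1 cells, DMEM (no phenol red) + 10% FBS; compound by pin transfer, 72 h, 37 °C. Readout: CellTiter-Glo luminescence after 10 min. Data normalized, curve-fitted.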
KB-V1 cytotox – kills drug-selected multidrug resistant KB-V1 cells | KB-V1 MDR cells viability, CellTiter-Glo, 72 h | Potency, µM (titrated, usually from 46.1 µM), actives largely listed as cytotoxic | 3.4% of 400,000 active; note: nearly all actives have a fitted effect of over 60% in size
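Potencies derive from concentration-effect curves fitted to normalized luminescence (CellTiter-Glo) of KB-V1 cells treated for 72 h at 37 degrees C in phenol-red-free DMEM containing 10% FBS.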
DT40 TDP1 CPT – growth inhibition of DT40 Tdp1-/-;hTDP1 cells with camptothecin (screen for TDP1 inhibitors); chicken DT40 Tdp1-/-;hTDP1 cells + 20 nM CPT, ATP luminescence, 48 h; Potency, µM (top dose mostly 46.2 µM), without a hit: at the highest dose activity change, negative = growth inhibition, usual class: inhibitors; 12% of 420,000 active; note: nearly all actives have a fitted effect of over 55% in size
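Chicken DT40 Tdp1-/- cells stably complemented with human TDP1 were seeded at 400 cells/well in medium containing 20 nM camptothecin, exposed to pin-transferred compounds, and grown at 37 °C for at least 48 hr. Viability was read as ATP luminescence.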
TDP1 cell noCPT – qHTS for Inhibitors of human tyrosyl-DNA phosphodiesterase 1 (TDP1): qHTS in cells in absence of CPT; 15% of 420,000 active; DT40 Tdp1-/- hTDP1 cells, no CPT, ATP luminescence, 48 h; AID 686978, 2013; Potency, µM (doses to about 46.2 µM), for the others: at the highest dose activity change, negative = growth inhibition, hits mostly inhibitors; note: nearly all actives have a fitted effect of over 55% in size
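Growth kinetics read by CellTiter-Glo luminescence after ≥48 hr at 37 °C. Cells: DT40 Tdp1-/- stably carrying human TDP1, 400 per well, compound exposure in the absence of CPT (DMSO vehicle).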
Active calls of the source: *; i = inactive; ? = inconclusive; . = not tested or not shown; ! = not active in a repeat. Calls come from the whole dose curve; as a rule, active = well fitted curve in the direction sought with a large enough effect; inconclusive = small, poorly fitted or top-dose-only effect, or another doubt; inactive = no such curve, though single readings can be large; an effect the other way counts as inactive or inconclusive. Unless noted, % is set by controls: 0 for no effect and ±100 for the full control effect; potency is the fitted concentration of half-maximal effect.

SMILES	HT1080-NT tox	HT1080 IDH1KD tx	KB-3-1 tox	KB-V1 cytotox	DT40 TDP1 CPT	TDP1 cell noCPT
COc1ccc(C(=O)CC(=O)c2ccc(C(C)(C)C)cc2)cc1	1%	-17%	i	?	?	?
O=C(NCc1ccco1)c1ccc(-c2ccc(Cl)cc2)o1	1%	-6%	?	i	-2%	-12%
CC1CCN(S(=O)(=O)c2cc(C(=O)Nc3ccc(Br)cc3F)n(C)c2)CC1	.	.	i	i	?	?
C=C(C)CNC(=S)N=Nc1c(O)[nH]c2ccc([N+](=O)[O-])cc12	-2%	-17%	i	?	4.1µM*	4.6µM*
Cc1ccc(-n2[nH]c(C)c(C=Nc3ccc(C)cn3)c2=O)cc1	7.9µM*	0%	?	?	9.2µM*	16µM*
Cc1ccc(CCNc2ncnc3onc(-c4ccc(Cl)cc4)c23)cc1	.	.	i	i	?	26µM*
Cc1cc(NC(=O)Nc2cccc(Cl)c2)n(-c2ccccn2)n1	?	?	i	?	?	18µM*
COc1ccc2c(c1)OC[C@H]1[C@H]2N2C(=O)c3cc(Cl)ccc3NC(=O)[C@@]2(C)[C@H]1c1ccccc1	-1%	-4%	i	i	?	?
CC(=O)NCCNC(=O)C1Cc2c(-c3ccc4c(c3)OCO4)ccnc2O1 (stereo not drawn)	11%	2%	i	i	-9%	-10%
CCOC(=O)[C@]12CCCC=C1N(CCc1ccc(OC)c(OC)c1)C(=O)[C@H](CC(=O)NCC13CC4CC(CC(C4)C1)C3)C2	-21%	?	?	?	15µM*	16µM*
COCc1cc(C)nc(OCC(=O)N/N=C/c2ccccc2O)c1C#N	?	18µM*	i	i	?	?
Cc1ccc(S(=O)(=O)N2[C@@H](c3cccc(Cl)c3)C(C(=O)OC(C)(C)C)=CC[C@H]2c2cccc(Cl)c2)cc1	3%	8%	i	i	9.2µM*	12µM*
CCc1ccc(S(=O)(=O)c2cnc3ccc(OC)cc3c2N2CCCC(C)C2)cc1 (stereo not drawn)	.	.	i	?	16µM*	?
Cc1ccc(S(=O)(=O)Nc2cccc3c2O[C@H](CN(C)C(=O)Nc2ccc(C(F)(F)F)cc2)[C@@H](C)CN([C@H](C)CO)C3=O)cc1	-9%	-15%	i	i	16µM*	?
Cc1cc2nc3c(nc2cc1C)CCCC3	-1%	2%	i	i	0%	-28%
COc1ccc(OC)c(/C=C2\SC(N3CCCC(C)C3)=NC2=O)c1 (stereo not drawn)	-4%	-22%	i	i	16µM*	21µM*
CCCCn1c(N)c(N(CC(C)C)C(=O)CCNC(=O)c2ccccc2Cl)c(=O)[nH]c1=O	7%	8%	i	i	-6%	-12%
Cc1ccc(C(=O)CCC(=O)N2CCN(C/C=C/c3ccccc3)CC2)cc1	6%	5%	i	?	?	21µM*
CN(C)c1c(Cl)cc(/C=C2\C=Cc3ccccc32)cc1Cl	.	.	i	i	?	?
CCOC(=O)C1=C(O)/C(=C/c2cccc(OC)c2O)N=C1C	-7%	0%	i	?	?	-17%

High-throughput results (PubChem BioAssay)
